Shown are actives, neighbours in structure and some others; about 7.7% of the full set was active somewhere.
FMDV inh – High Throughput Screening for Foot and Mouth Disease Virus Antivirals; actives 1.2% (n = 410,000); AID 1159524, 2015; FMDV antiviral cell-based qHTS; Potency, µM (titrated, usually from 57.9 µM), usual class: inhibitors; calls by dose curve; tested in HEK293T cells; further: read-out not given here; nearly all actives have a fitted effect of over 45% in size
TbPYK inhibitor – qHTS of Trypanosoma Brucei Inhibitors; pyruvate kinase (Trypanosoma brucei), Q57TT1; TbPYK enzyme, Kinase-Glo Plus ATP luminescence, 45 min; Potency, µM (series often up to 76.8 µM), hits mostly inhibitors; actives 0.12% (n = 410,000); further: nearly all actives have a fitted effect of over 50% in size
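ADP (130 uM final) triggers the TbPYK reaction after compound addition; incubation is 45 min at room temperature. Kinase-Glo Plus is then added and luminescence imaged. Normalized data are fitted to concentration-effect curves.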
RE007 growth inh – qHTS Assay for Inhibitors of the HIV-1 protein Vpr; S. pombe RE007 Vpr strain, BacTiter-Glo ATP luminescence, 24 h; Potency, µM (highest dose often 92.2 µM), most hits filed as inhibitors; actives 0.21% (n = 360,000); active means well fitted falling curve with a large enough effect; inconclusive means small, poorly fitted or top-dose-only effect; inactive means no such curve, though single readings can be large or run the other way; further: nearly all actives have a fitted effect of over 50% in size
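Fission yeast strain RE007, carrying one chromosomally integrated HIV-1 vpr copy, was seeded at OD 0.01 in PMG+AL medium with 23 nL pinned compound. After 24 h at 30 °C and 99% humidity, viability was read by BacTiter-Glo luminescence.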
Sm TGR inh – qHTS Assay for the Inhibitors of Schistosoma Mansoni Peroxiredoxins; Potency, µM (highest dose often 114 µM), hits mostly inhibitors; actives 3% (n = 360,000); purified TGR, DTNB reduction, TNB absorbance 405 nm; Schistosoma mansoni thioredoxin glutathione reductase (TGR), Q962Y6; further: nearly all actives have a fitted effect of over 60% in size
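First, TGR (20 nM dispensed) and NADPH were mixed with compound. Second, a 15 min room-temperature incubation followed. Third, further NADPH and then DTNB were added to start the reaction. Finally, TNB absorbance was monitored kinetically.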
FBPA Giardia inh – qHTS Assay for Inhibitors of Fructose-1,6-bisphosphate Aldolase from Giardia Lamblia; actives 0.71% (n = 290,000); Potency, µM (top dose mostly 59.6 µM), actives largely listed as inhibitors; purified Giardia FBPA; A8B2U2; AID 2451, 2010; further: nearly all actives have a fitted effect of over 55% in size
Target sequence (A8B2U2 whole entry, looked up): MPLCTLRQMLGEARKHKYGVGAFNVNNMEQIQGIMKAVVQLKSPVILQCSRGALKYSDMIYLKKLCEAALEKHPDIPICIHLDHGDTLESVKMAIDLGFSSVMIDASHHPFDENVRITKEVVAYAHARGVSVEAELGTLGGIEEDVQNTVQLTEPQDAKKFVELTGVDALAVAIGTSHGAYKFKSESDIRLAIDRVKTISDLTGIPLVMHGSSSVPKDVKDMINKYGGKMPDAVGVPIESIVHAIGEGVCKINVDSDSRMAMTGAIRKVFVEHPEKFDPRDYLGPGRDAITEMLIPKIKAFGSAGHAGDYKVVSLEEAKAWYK
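40 nM FBPA preincubated 10 min at RT with compound (up to 57.5 uM final), then substrate plus GAPDH/TPI/NAD/arsenate coupling and diaphorase/resazurin added. Fluorescence read after 20 min at RT, 525/598 nm.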
HCMV antiviral – qHTS Assay for inhibitors of the human cytomegalovirus (HCMV); activity change, negative = inhibition, % at 57.5 µM; AID 1259415, 2018; actives 4.5% (n = 410,000); HFF cells, HCMV-luciferase reporter, 72 h; active compounds read low; in the data active means activity change below about -60%; inconclusive means no clear call, values can overlap the other calls; inactive means above about -39%
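Inhibition of viral replication was scored as loss of reporter luminescence in HFFs infected with HCMV-luciferase (MOI 1 PFU/cell) for 72 h; compounds tested at 2 doses, normalized to buffer and Salinomycin controls.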
A number is an active result; . = inactive; ? = inconclusive; / = no result given; [ ] = remark or other dose. Unless noted, the call rests on the fitted dose curve; in most records, active means well fitted curve in the direction sought with a large enough effect; inconclusive means small, poorly fitted or top-dose-only effect, or another doubt; inactive means no such curve, though single readings can be large; an effect the other way counts as inactive or inconclusive.

SMILES	FMDV inh	TbPYK inhibitor	RE007 growth inh	Sm TGR inh	FBPA Giardia inh	HCMV antiviral
COc1ccc(-c2nc(CS(=O)CC(=O)NCc3ccco3)c(C)o2)cc1OC (stereo not given)	.	.	.	?	.	.
Cc1ccc(CN(C)C(=O)c2ccccc2NC(=O)c2ccccc2)o1	.	.	.	39.8µM	/	.
CCC(C)N1C(=O)/C(=C\c2cnc(N(C)C)nc2)C(=O)NC1=S (stereo not given)	22µM	?	.	10µM	.	.
c1ccc(C2(N3CCCC3)CCCCC2)cc1	/	.	/	/	/	/
COc1ccc2cc(CN(Cc3cccs3)Cc3nnnn3Cc3ccccc3)c(=O)[nH]c2c1	.	.	.	.	.	-99
CC(=O)c1ccc(Sc2nnnn2-c2ccccc2)c([N+](=O)[O-])c1	31.6µM	.	.	35.5µM	.	-67.2
O=C(Nc1ccc2nc(-c3ccco3)c(-c3ccco3)nc2c1)N1CCN(c2ccccn2)CC1	?	?	.	2µM	?	.
Cc1ccc(-c2nnc(Nc3ccc(C(N)=O)cc3)c3ccccc23)cc1S(=O)(=O)NCC1CCCO1 (stereo not given)	.	.	.	.	.	.
COc1ccc(CCNC(=O)COc2coc(CN3c4ccccc4CC3C)cc2=O)cc1OC (stereo not given)	22µM	.	.	.	/	?
O=S(=O)(O)CCCS(=O)(=O)O	/	.	/	/	/	.
CCc1ccc(-n2c3nc(=O)[nH]c(=O)c-3cc3c(C)nn(-c4ccccc4)c32)cc1	.	.	/	.	/	.
O=C(N/N=C/C=C/c1ccccc1[N+](=O)[O-])c1cccs1	.	.	/	.	.	?
COc1cccc(CNC(=O)CC2C(=O)NCCN2Cc2ccoc2)c1OC (stereo not given)	.	.	.	20µM	.	.
O=C(CSc1nnc(-c2ccco2)o1)c1ccccc1	.	.	.	25µM	.	.
CC(=O)c1sc(NC(=O)C2CCN(c3ncnc4sc(C)c(C)c34)CC2)nc1-c1ccccc1	.	.	.	.	/	.
COc1ccc(-n2c(-c3ccccc3)c[n+]3c2CCC3)cc1	?	.	.	.	.	-78.0
Cc1ccc[n+](C(C(=S)NCc2ccco2)=C([O-])c2ccccc2Cl)c1	.	.	.	/	/	.
CSC1=NSC2=NC(=O)/C(=C\c3coc4ccccc4c3=O)C(=N)N12	?	.	28µM	.	.	.
O=C(Nc1ccc([N+](=O)[O-])cc1)c1ccc(S(=O)(=O)N2CCCC2)cc1	.	.	.	.	.	.
COc1ccc(C(O)c2ncc(-c3ccccc3)[nH]2)c(OC)c1 (stereo not given)	.	.	.[18.4 µM]	/	/	-66.5
CCOC(=O)CN(C)C(=O)C1CC(CO[Si](C)(C)C(C)(C)C)=CN1C(=O)OC(C)(C)C (stereo not given)	/	/	/	/	.	/
Cc1nn2c(=O)cc(COC(=O)c3cccc(NC(=O)CCc4ccccc4)c3)nc2s1	.	.	/	.	/	.
Cc1cccc(C)c1NC(=O)Cn1nc(C)c2sc3ccccc3c2c1=O	.	.	/	.	/	.
CCCC(=O)C1=C(O)C(C(=O)OC)C(C)(C)CC1=NCc1ccccc1 (stereo not given)	.	.	.	100µM	.	.
Cc1c(C(=O)NCc2ccc([N+](=O)[O-])cc2)sc(=O)n1Cc1ccc(-c2ccccc2)cc1	.	.	.[18.4 µM]	/	/	-84
SMILES	FMDV inh	TbPYK inhibitor	RE007 growth inh	Sm TGR inh	FBPA Giardia inh	HCMV antiviral
CC1(O)C(=O)C2(C)C=CC1C1C(=O)N(c3ccccc3)C(=O)C12 (stereo not given)	/	/	/	/	/	.
CN(C)c1ccc(CNC(=O)c2csc(N3CCN(CCc4ccccc4)C3=O)n2)cc1	/	/	/	/	/	.
CCOC(=O)C1=C(COC(=O)Cc2ccc(Cl)cc2)NC(=O)NC1C (stereo not given)	.	.	.	.	/	-73
OCCNCc1cc(Br)ccc1OCc1ccccc1Cl	?	.	.	.	.	-61
COc1ccc(N2C(=O)NC(=O)/C(=C/c3cccc(OC(=O)c4cccs4)c3)C2=O)cc1Cl	.	.	.	14.1µM	.	.
COc1ccc(CC(=O)N2CCN(c3ccccc3F)CC2)cc1OC	.	.	.	.	.	.
CCOC(=O)CNC(=O)O[C@@H]1C(=O)c2cc(OC)ccc2O[C@H]1c1ccc(OC)c(Br)c1	/	/	/	/	.	/
CCOC(=O)c1[nH]nc(-c2cc(CC)c(O)cc2O)c1-c1cscn1	8.91µM	.	.	.	.	-102.6
Oc1cc2c(cc1O)[C@H]1c3ccc(O)c(O)c3OC[C@@]1(O)C2	.	5.6µM	.	2.2µM	?	.
Cc1noc(Cn2c(=O)c3ccccc3n(CC(=O)Nc3cc(Cl)ccc3C)c2=O)n1	.	.	/	.	/	.
CCc1ccc(NC(=O)C(CC)n2nnc(C(=O)OC)c2C(=O)OC)cc1 (stereo not given)	.	.	/	.	/	.
COc1ccc(C(=O)c2ccc(OC)c(Br)c2)cc1Br	.	.	.	10µM	.	.
CC(C)Oc1ccc(CNC(=O)Nc2ccc3c(c2)N(C)C(=O)c2ccccc2S3)cc1	?	.	/	.	/	-76
COC(=O)c1ccc2nc(C3CCCCC3)c(Cc3ccccc3OC)n2c1	/	/	/	/	/	.
NC1=CC(=O)C(=O)c2ccccc21	40µM	.	.	/	/	-64
CCc1ccc(OCC2c3cc(OC)c(OC)cc3CCN2C(=O)COc2ccccc2)cc1 (stereo not given)	.	.	/	.	/	.
COc1ccccc1-c1c(C)nn2c(N3CCC(C(N)=O)CC3)cc(C)nc12	.	.	.	.	.	.
O=C(C1=NN[C@@H]2C(=O)N(c3cccc(C(F)(F)F)c3)C(=O)[C@H]12)c1cnccn1	.	.	.	18µM	.	.
CCOc1ccc(C2C(C(=O)c3ccc(C)o3)=C(O)C(=O)N2CCN2CCOCC2)cc1OC (stereo not given)	.	.	.	50µM	.	.
CSc1cccc(NC(=S)N(CCCN2CCCC2)Cc2cccn2Cc2ccc(Cl)cc2)c1	40µM	.	.	.	.	?
Cc1cc(-c2ccc(C(C)C)c(S(=O)(=O)N3CCOc4ccccc43)c2)on1	?	.	.	.	.	-64

Screening results deposited in PubChem BioAssay by National Center for Advancing Translational Sciences (NCATS).
